# Results published in ChEMBL document CHEMBL3988442, “University of Dundee, Small-Polar-MMV Screening Library” (2021).
# Key:
# [1] = molecular target: T1, Aspartate--tRNA(Asp/Asn) ligase (Mycobacterium tuberculosis (strain ATCC 25618 / H37Rv)) (UniProt P9WFW3); assay: Assay for Asp RNA synthetase-1 from Mycobacterium tuberculosis; format: functional; design: scale not given: direction of the effect not stated beside the values; conditions: 30 µM; note: in the data most compounds retested in dose-response had high values
# T1 sequence (whole entry): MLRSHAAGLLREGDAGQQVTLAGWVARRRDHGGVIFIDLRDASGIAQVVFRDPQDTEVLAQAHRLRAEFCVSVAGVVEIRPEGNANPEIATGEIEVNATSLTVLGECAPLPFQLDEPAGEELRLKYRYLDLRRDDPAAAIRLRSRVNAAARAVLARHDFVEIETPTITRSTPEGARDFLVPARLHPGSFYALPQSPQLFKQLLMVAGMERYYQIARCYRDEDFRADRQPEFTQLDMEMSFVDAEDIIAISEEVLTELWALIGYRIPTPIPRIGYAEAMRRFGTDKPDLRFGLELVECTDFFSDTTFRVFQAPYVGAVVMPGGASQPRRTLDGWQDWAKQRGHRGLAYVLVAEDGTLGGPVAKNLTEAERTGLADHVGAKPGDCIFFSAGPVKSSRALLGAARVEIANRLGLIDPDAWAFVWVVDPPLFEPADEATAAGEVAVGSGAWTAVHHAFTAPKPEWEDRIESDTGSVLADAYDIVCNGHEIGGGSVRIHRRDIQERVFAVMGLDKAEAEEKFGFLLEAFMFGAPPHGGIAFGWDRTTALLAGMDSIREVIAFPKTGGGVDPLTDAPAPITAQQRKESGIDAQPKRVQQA
# [2] = molecular target: Shiga toxin 2 (Escherichia coli O157:H7) (UniProt P09385+P09386); assay: E. coli 0.157:H7 Shiga Toxin SOP - stx2 screening assay; format: functional; design: scale not given: direction of the effect not stated beside the values; conditions: 30 µM
SMILES,Percent Effect [1],Percent Effect [2]
CCc1nccn1C1CCCN(C(=O)CCCNc2ncccn2)C1 (configuration not stated),-4.79%,8.61%
CN(C)C(=O)CNC(=O)CCn1ncc2c(Cl)cccc21,-0.813%,-27.9%
COc1ccc(C2=CCN(C(=O)C3CCN(C)C(=O)C3)CC2)cc1 (configuration not stated),3.17%,27.5%
Cc1ccccc1NS(=O)(=O)c1cc2c(c(C(=O)O)c1)OCCO2,-0.815%,29.1%
COc1c(CNCC(c2cccc(F)c2)N(C)C)c(C(C)C)nn1C (configuration not stated),-3.2%,-15.5%
CC(=O)N1CCCC1c1nccnc1Nc1cccc(C)n1 (configuration not stated),1.07%,-5.74%
CCc1cc(C(F)(F)F)c2c(C)nn(CC(=O)O)c2n1,-5.37%,14.6%
Cc1cc(C(=O)NCc2ccc(N3CCCC(C(N)=O)C3)cc2)[nH]n1 (configuration not stated),-3.98%,-16.8%
O=C(O)c1cc(S(=O)(=O)Nc2cc(F)ccc2F)cc2c1OCCO2,-2.5%,31.1%
CCNC(=O)[C@@H]1C[C@@H](NC(=O)Cc2ccccn2)CN1CCCSC,-0.228%,-40.5%
Cc1nc(C)n(CC2CN(CCOc3ccccc3F)CCO2)n1 (configuration not stated),-0.955%,9.47%
Cc1nc(C)n(CC2CCCN(Cc3nc(C)c(C)o3)C2)n1 (configuration not stated),7.92%,5.16%
COC(=O)c1ccoc1COC(=O)CCc1ccc(OC)c(OC)c1,-3.44%,0.432%
O=C(C1CC=CC1)N1C[C@@H]2[C@@H](C1)OCC(=O)N2Cc1cccnc1,1.21%,-12.2%
NC(=O)CC1CCN(C(=O)NCc2ccccc2-n2cccn2)CC1,-3.48%,-4.75%
Cc1ccc(F)c(-n2nnc(C(=O)O)c2-c2ccncc2)c1,6.35%,-7.89%
CC(=O)N1C[C@@H](c2ccsc2)[C@@H]2CN(Cc3ccccc3)CC[C@@H]21,2.13%,-20.6%
O=C(Nc1nccs1)N(CCO)Cc1ccsc1,-2.48%,-3.95%
CCc1nnsc1C(=O)NC1CCN(c2ccccn2)CC1,-5.57%,-24.7%
CCn1c(C(=O)N2CCN(C(=O)NC(C)C)CC2)cc2ccccc21,2.76%,18.3%
O=C1CCSCC(C(=O)N2CCN(C3CCCCC3)CC2)N1 (configuration not stated),-4.14%,-2.45%
CC(C)NC(=O)[C@H]1C[C@@H]2[C@@H](C1)OCCN2Cc1cnn(C)c1,2.71%,-17.8%
CCCNC(=O)CNc1cc(C#N)ccc1OCC,-8.31%,-4.19%

SMILES,Percent Effect [1],Percent Effect [2]
O=C(Nc1cn[nH]c1)c1ccc(O)nc1,-1.37%,30.3%
CSCCCNC(=O)Nc1cccc(-c2nccn2C)c1,-3.93%,-93.1%
O=C(c1ccco1)N1CCOCC2(C1)CN(c1ccccc1)C(=O)CO2 (configuration not stated),8.44%,2.61%
Cc1ncc(CNC(=O)Nc2cc(C(F)(F)F)c[nH]c2=O)s1,2.67%,-19.6%
COCC(NC(=O)c1cc[nH]n1)c1cccc(C(F)(F)F)c1 (configuration not stated),-7.45%,-7.89%
CC(=O)c1cccc(OCC(=O)NS(=O)(=O)c2ccc(C)s2)c1,-3.8%,-7.24%
CCc1ncncc1C(=O)N1CCN(Cc2c(C)noc2C)CC1,0.0281%,36.8%
Cc1ccc(OCC(=O)NS(=O)(=O)c2c(C)noc2C)cc1C,-4.32%,-54.6%
COCCOCC(=O)Nc1ccc(Br)cc1F,-5.06%,-5.97%
Cc1cnc(CN(C)C2CCN(Cc3nc4ccccc4n3C)C2)o1 (configuration not stated),-5.16%,-27.3%
Clc1ccc2cccnc2c1CN1CCCC1Cn1cncn1 (configuration not stated),-0.524%,0.609%
Cc1cc(CN2CCN(CC(O)c3ccccc3)CC2)no1 (configuration not stated),-5.08%,3.56%
O=S(=O)(NC1=NCN(CCc2cccs2)CN1)c1ccccc1,-3.8%,-12.6%
O=C(c1ccc2[nH]ccc2c1)N1CCn2cnc(COCC3CC3)c2C1,7.07%,-13.5%
Cn1cc(C(=O)NC2CCN(Cc3ccn(C)c(=O)c3)CC2)cn1,1.68%,-28%
CNC(=O)c1ccc(CN(C(=O)c2scnc2C)C2CC2)cc1,-2.83%,-32.1%
OCC1CCCN1c1cc(N2CCN(c3ccccn3)CC2)ncn1 (configuration not stated),-3.49%,32.6%
CCc1nc(CN2CCCN(C(=O)CCc3ccco3)CC2)cs1,-4.26%,-71.2%
CC(C)(C)c1n[nH]c(C2CN(C(=O)c3ccsc3)CCO2)n1 (configuration not stated),-2.97%,7.5%
Cc1cccc(-c2nc(C)nn2CC(=O)NC2CCCC2)c1,-5.28%,-29.1%
COc1ccc(CN2CCn3cc(CN4CCN(C)CC4)nc3C2)cc1,-1.67%,10.3%
CC(C)N(C)Cc1nnc2n1CCCN(C(=O)c1ccco1)C2,1.27%,-12.8%
Cc1ccsc1[C@@H]1CCN(C(=O)c2cc3ccccc3[nH]2)C[C@H]1O,-0.724%,-11.7%
